TIM10 inh = growth inhibitors of isogenic TIM10 control yeast, primary screen, counter-screen for tim10-1 yeast inhibitor project, luminescence, uHTS; AID 463195, 2010; inhibition, % at 10 µM; actives 1.4% (n = 330,000); S. cerevisiae TIM10 strain growth, BacTiter-Glo luminescence, 24 h;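 active = inhibition of 40% or more at the single tested concentration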;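 note: wild-type TIM10 isogenic control strain grown at permissive 25 °C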
tim10-1 inh = growth inhibitors of tim10-1 mutant yeast, primary screen, luminescence, uHTS; S. cerevisiae tim10-1 ts strain growth, BacTiter-Glo, 24 h; inhibition, % at 20 µM; actives 2.2% (n = 330,000);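 active = inhibition of at least 40%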;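 note: mutant grown at 25 °C; 0% = DMSO wells with yeast and 100% = wells holding no yeast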
NLRP3 yeast inh = NALP3 inflammasome inhibitors in reconstituted yeast, primary screen, luminescence, uHTS; AID 2825, 2010; inhibition, % at 10 µM; Yeast reconstituted NLRP3/ASC/caspase-1, beta-gal luminescence, 24 h; actives 0.39% (n = 330,000);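 active = inhibition of 50% or more; inactive = inhibition below 50%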;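 note: plate controls were induced DMSO wells for no effect and uninduced yeast grown without galactose for full effect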
NALP1 inh = NALP1 inflammasome inhibitors in reconstituted yeast, colorimetric, S. cerevisiae, triplicate retest | S. cerevisiae NALP1/ASC/caspase-1 growth, X-gal OD620, 72 h | AID 2071, 2009 | actives 0.61% (n = 280,000) | inhibition, % at 10 µM; in the data active = inhibition mostly above about 24%, no sharp cut-off; inactive = mostly below about 32%
tim23-1 inh = growth inhibitors of tim23-1 mutant yeast, primary screen, luminescence, uHTS | actives 1.3% (n = 330,000) | inhibition, % at 20 µM | S. cerevisiae tim23-1 growth, BacTiter-Glo luminescence, 24 h;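 active = growth inhibition of the mutant yeast at or above 50%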;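 note: temperature-sensitive mutant grown at 25 °C; plate controls were DMSO-treated mutant yeast for no effect and medium wells lacking yeast for full effect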
NALP3 yeast conf = NALP3 inhibitors retested in yeast, confirmation, luminescence, single concentration; yeast expressing human NALP3; actives 81% (n = 1,300); inhibition, % at 10 µM; shares compounds with NLRP3 yeast inh; in the data active = inhibition above about 48%
Casp1 ASC ctr = CASP1-PYCARD signaling inhibition in yeast, confirmatory test, counterassay for NLRP3 inhibitor program, one-dose | yeast expressing Caspase-1-ASC, luminescence counter screen | inhibition, % at 10 µM | AID 488784, 2010 | actives 66% (n = 1,000) | shares compounds with NLRP3 yeast inh
NALP3 yeast rt = NALP3 inhibitors in yeast, repeat test, confirmation, luminescence, single concentration, retest; shares compounds with NLRP3 yeast inh; yeast expressing human NALP3, luminescence read-out; inhibition, % at 10 µM; actives 53% (n = 1,000)
* marks the source's active call; other numbers are inactive results; . = no result shown. Sampled rows, rich in hits. Any-hit rate of the full collection: about 4%. Cut-off read from the data, not from the text of the source, unless noted: active = inhibition above about 50%; inactive = the rest.

SMILES | TIM10 inh | tim10-1 inh | NLRP3 yeast inh | NALP1 inh | tim23-1 inh | others
Cc1nn(CC(=O)N2CCC3(CC2)OCCO3)c(=O)c2cc3ccccc3n12 | 0 | 14 | 8 | 14 | 16
CC12CCC3C(CC=C4CC5(CCC43C)OCCO5)C1CCC2=O (stereo not drawn) | -14 | -10 | 62* | 15 | -13 | NALP3 yeast conf=75*
C=CCN=C(SCC(=O)c1ccc(Cl)cc1)c1c(O)n(C)c(=O)n(C)c1=O | -8 | -13 | 13 | 7 | -1
O=C(Cn1nc(-c2ccccc2)ccc1=O)N1CCC2(CC1)OCCO2 | 6 | 8 | -11 | 1 | -5
O=C1/C(=C/c2cc3c(cc2Cl)OCO3)N2CCC1CC2 | 30 | 30 | 8 | 47* | 44
O=C(/C=C/c1ccc(Cl)cc1)NC(=S)N1C[C@H]2C[C@H](C1)c1cccc(=O)n1C2 | -5 | -8 | -11 | 1 | -7
O=C(c1cccs1)c1cn(Cc2ccccc2Cl)c2ccccc12 | 18 | 24 | 3 | 2 | 14
C[C@]12CCC3C(CC[C@H]4C[C@@H](O)CC[C@]34C)C1CC[C@@H]2OC(=O)[C@H](N)CCCCN (stereo partly drawn) | -132 | -65 | 66* | . | -175 | NALP3 yeast conf=57*
C[C@]12CC[C@H](OS(=O)(=O)O)CC1=CC[C@@H]1[C@@H]2CC[C@]2(C)C(=O)CC[C@@H]12 | 6 | 2 | 9 | . | 8
CC(C)(C)N1Cc2ccccc2C1=N | -10 | -4 | 16 | 43* | 7
COc1ccc([C@@H](O)[C@@H](N)c2ccccc2)cc1 | 17 | 17 | 0 | . | 22
CSCCC(NC(=O)CCC(=O)OC1CC[C@H]2[C@@H]3CC[C@H]4CC(=O)CC[C@]4(C)[C@H]3CC[C@]12C)C(=O)O (stereo partly drawn) | -5 | -26 | 45 | -14 | 19
CC[n+]1c(SC)ccc2cc(OC)ccc21 | -9 | -11 | 14 | 24 | -3
C1CCC2S[C@H]3CCCCC3NC2C1 (stereo partly drawn) | -8 | -13 | 12 | . | -16
C[C@]12CCC(OC(=O)CCC(=O)O)CC1=CCC1C2CC[C@]2(C)C(=O)CCC12 (stereo partly drawn) | -7 | 14 | 59* | 19 | 13 | NALP3 yeast conf=66*;Casp1 ASC ctr=57*;NALP3 yeast rt=48
C[C@]12CC[C@H](O)C[C@@H]1CC[C@@H]1[C@@H]2CC[C@]2(C)C(=O)CC[C@@H]12 | -203 | -60 | 67* | 27 | -25 | NALP3 yeast conf=62*;Casp1 ASC ctr=62*;NALP3 yeast rt=42
C[C@]1(O)CCC2C3CC[C@H]4C[C@@H](OC(=O)CNC(=O)CN)CC[C@]4(C)C3CC[C@@]21C (stereo partly drawn) | -47 | -117 | 56* | . | -36 | NALP3 yeast conf=71*
C[C@]12CCC(=O)C=C1CCC1C2CC[C@@]2(C)C1CC[C@@H]2O (stereo partly drawn) | -28 | -34 | 53* | . | 22 | NALP3 yeast conf=60*
C[C@H]1CC2C3CC=C4C[C@@H](O)CC[C@]4(C)C3CC[C@]2(C)[C@H]1O (stereo partly drawn) | 21 | 8 | 54* | . | 22 | NALP3 yeast conf=48
O=C1/C(=C\c2ccc(Cl)cc2Cl)N2CCC1CC2 | 30 | 39 | 8 | 3 | 40
CCOC(=O)C(O)(c1ccc(N=c2ccccn2C)cc1)C(F)(F)F (stereo not drawn) | 1 | -4 | -4 | 21 | -4
CCN1CCN(Cc2cc(Br)ccc2O)CC1 | -1 | -2 | -1 | 43* | 4
COc1cc2c(cc1/C=C/[N+](=O)[O-])OCO2 | . | . | . | 9 | .
C[C@]12CC[C@H](N)CC1=CCC1C2CC[C@@]2(C)C1CC[C@@H]2O (stereo partly drawn) | -5 | -10 | 56* | . | 3 | NALP3 yeast conf=56*
C[C@]12CCC3C(CC[C@H]4C[C@@H](O)CC[C@]34C)C1CCC2=O (stereo partly drawn) | -152 | -86 | 64* | . | -21 | NALP3 yeast conf=66*;Casp1 ASC ctr=63*;NALP3 yeast rt=44
SMILES | TIM10 inh | tim10-1 inh | NLRP3 yeast inh | NALP1 inh | tim23-1 inh | others
O=C1/C(=C\c2cc3c(cc2Cl)OCO3)N2CCC1CC2 | 28 | 33 | 5 | 45* | 37
C[C@]12CCC(=O)C[C@H]1CC[C@@H]1[C@@H]2CC[C@]2(C)[C@@H](O)CC[C@@H]12 | -2 | 22 | 59* | . | 22 | NALP3 yeast conf=73*
CCOC(=O)C1=Nc2ccccc2/C1=C\c1c(O)n(C)c(=O)n(C)c1=O | -9 | -26 | 53* | -4 | 37 | NALP3 yeast conf=45
C[C@]12CCC3[C@@H](CC[C@@H]4C[C@H](O)CC[C@]34C)[C@@H]1CCC2=O (stereo partly drawn) | 10 | 30 | 67* | . | 44 | NALP3 yeast conf=61*;Casp1 ASC ctr=71*;NALP3 yeast rt=61*
CCOC(=O)C1(CCc2ccccc2)CCN(Cc2csc(C(C)=O)c2)CC1 | -3 | 20 | 35 | 27* | 9
CCC(=NCc1cccnc1)c1c(O)n(C2CCCCC2)c(=O)[nH]c1=O | 13 | 32 | 7 | 10 | 16
C[C@]12CCC3C(CC[C@H]4C[C@@H](O)CC[C@]34C)C1C[C@@H](Br)[C@H]2O (stereo partly drawn) | -81 | -66 | 58* | . | -7 | NALP3 yeast conf=50*
CC1(C)COC(Nc2ccc(Cl)cc2)=N1 | 4 | 17 | 5 | 41* | 10
C[C@]12CCC3C(CC[C@H]4C[C@@H](O)CC[C@]34C)C1[C@H]1CN=N[C@H]1[C@@H]2O (stereo partly drawn) | -5 | 9 | 37 | . | 0
[Cl][Pt+2][Cl].[NH-]C1CCCCC1[NH-] (stereo not drawn) | 12 | -6 | 15 | . | 6
O=c1c2ccccc2nc(Cc2ccccc2)n1-c1ccc(O)cc1 | 26 | 11 | 17 | -5 | 15
CN1C[C@@H]2C[C@@H](c3cccn3-c3ccccn3)N3CCC[C@@]23C1=O | -16 | -7 | 10 | -7 | 15
Cc1ccc(CN(Cc2ccccc2)C(=S)NCC(=O)N2CCC3(CC2)OCCO3)o1 | 12 | 12 | 23 | 10 | 27
COC(=O)C(O)(c1ccc(N=Cc2ccccc2O)c(C)c1)C(F)(F)F (stereo not drawn) | -7 | -2 | 5 | 39 | 5
O=[N+]([O-])c1ccc(N2CCCC2)c(F)c1Br | 23 | 15 | 52* | 23 | 10 | NALP3 yeast conf=60*;Casp1 ASC ctr=72*;NALP3 yeast rt=62*
Cc1ccc(S(=O)(=O)N(C)N=O)cc1 | 1 | -4 | 4 | . | -10
Cc1cccc(N2C(=O)NC(=O)/C(=C/c3ccc([N+](=O)[O-])o3)C2=O)c1 | . | . | . | 48* | .
CC1CCC/C=C/C2CC(O)CC2C(O)/C=C/C(=O)O1 (stereo not drawn) | -50 | -13 | 3 | 40* | -149
